Experimental data taken from ChEMBL document CHEMBL1157539, “Thousands of chemical starting points for antimalarial lead identification” (Nature, 2010).

Assays:
Format in all cases: functional
[1] = test system: Plasmodium falciparum; experiment: GSK_TCMDC: Inhibition of Plasmodium falciparum 3D7 in whole red blood cells, using parasite LDH activity as an index of growth. Test compounds present at 2uM
[2] = test system: Plasmodium falciparum; experiment: GSK_TCMDC: Inhibition of Plasmodium falciparum Dd2 in whole red blood cells, using parasite LDH activity as an index of growth. Test compounds present at 2uM
[3] = test system: HepG2; experiment: GSK_TCMDC: Percent inhibition of human HepG2 cell line. Test compounds present at 10uM.

Cl.N=c1n(CCN2CCCCC2)c2ccccc2n1CC(O)c1cccc(Br)c1 (stereo not given)
Inhibition [1]: 86% | Inhibition [2]: 33% | Inhibition [3]: 25%

COc1cc2ncnc(Nc3ccc(OCc4ccccc4)c(OCc4ccccc4)c3)c2cc1OC.Cl
Inhibition [1]: 100% | Inhibition [2]: 57% | Inhibition [3]: 4%

COc1ccc(NC(=O)NC2CCN(c3ccnc4cc(Cl)ccc34)CC2)cc1.O=C(O)C(F)(F)F
Inhibition [1]: 83% | Inhibition [2]: 64% | Inhibition [3]: 5%

CCN(CCCN1CCCCC1)c1cc(C)nc(Nc2ccc(C)cc2)n1.O=C(O)C(F)(F)F
Inhibition [1]: 100% | Inhibition [2]: 10% | Inhibition [3]: 17%

COc1cc2c(cc1OCCN1CCC(N3CCCCC3)CC1)N(C(=O)/C=C/c1ccccc1OC(F)(F)F)CC2.Cl
Inhibition [1]: 100% | Inhibition [2]: 93% | Inhibition [3]: 64%

CCC(C)CNC(=O)CN1CN(c2ccccc2)C2(CCN(C(=O)c3ccc(Br)cc3)CC2)C1=O (stereo not given)
Inhibition [1]: 88% | Inhibition [2]: 88% | Inhibition [3]: 10%

O=c1cc(NCCCNCc2cccc(I)c2)[nH]c2ccccc12
Inhibition [1]: 90% | Inhibition [2]: 9% | Inhibition [3]: 10%

Cc1cccc(C(=O)NCCCN2CCC(NC(=O)/C=C/c3ccc(Cl)c(Cl)c3)CC2)c1.O=C(O)C(F)(F)F
Inhibition [1]: 98% | Inhibition [2]: 23% | Inhibition [3]: 39%

O=C(O)C(F)(F)F.c1cc(-c2ccc(CNCc3ccsc3)cc2)cc(-c2nc3ccccc3[nH]2)c1
Inhibition [1]: 100% | Inhibition [2]: 82% | Inhibition [3]: 46%

COc1c(C2CCN(CCCCNC(=O)c3ccc(-c4ccc(C#N)cc4)c(O)c3)CC2)ccc2c1CCCC2.Cl
Inhibition [1]: 100% | Inhibition [2]: 78% | Inhibition [3]: 35%
